Rows were chosen to be rich in hits. Some 2.5% of all compounds tested hit in one or more screens of this group.
Efflux pump inh = antifungal efflux pump inhibition, Nile Red retention | AID 485275 | 0.44% of 330,000 active | S. cerevisiae Candida pump triplex | inhibition, % at 10 µM;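 active means plate passing quality check with inhibition over a set limit, or well fluorescence over plate mean plus 4 SD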;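 further: Nile Red retained in pooled yeast measured as flow cytometry median fluorescence; 0% = buffer negative control and 100% = Enniatin B positive control; higher means more Nile Red kept so more efflux inhibition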
ATG4B inhibitor = blocks human ATG4B protease cleavage of LC3 substrate; Q9Y4P1; ATG4B cleavage of LC3-PLA2, NBD-HPC fluorescence, 1 h; inhibition, % at 8.33 µM; 0.51% of 340,000 active; AID 504462; in the data active means inhibition above about 40%
Target sequence (Q9Y4P1 whole entry, looked up): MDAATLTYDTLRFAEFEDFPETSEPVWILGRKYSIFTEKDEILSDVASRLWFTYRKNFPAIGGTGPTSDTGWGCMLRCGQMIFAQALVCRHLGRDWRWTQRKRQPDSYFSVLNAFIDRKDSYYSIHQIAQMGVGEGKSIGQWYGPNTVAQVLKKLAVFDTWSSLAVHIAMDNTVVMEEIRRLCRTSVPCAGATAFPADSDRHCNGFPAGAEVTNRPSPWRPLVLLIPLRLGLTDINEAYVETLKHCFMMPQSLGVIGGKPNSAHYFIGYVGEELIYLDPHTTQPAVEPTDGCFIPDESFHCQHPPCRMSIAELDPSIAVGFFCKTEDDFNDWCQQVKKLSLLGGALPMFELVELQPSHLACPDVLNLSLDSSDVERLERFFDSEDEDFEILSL
V-ATPase pH = regulators of yeast V-ATPase proton transport; S. cerevisiae, pHLuorin cytosolic pH fluorescence; response, % at 10 µM; 0.37% of 350,000 active; AID 504577; in the data active means response mostly above about 7.3%, no sharp cut-off; inactive means mostly below about 5.4%; further: actives read high
AI-2 QS modul = Vibrio harveyi AI-2 quorum sensing modulation; 0.4% of 300,000 active; activity change, % at 7.5 µM; Vibrio harveyi JMH597 AI-2 luminescence/OD600 ratio, 9 h; hits give low values; strain lacks LuxN and CqsS sensors; 0 = neutral-control median; in the data active means activity change below about -75%, passing the limit was not always enough; inconclusive means no clear call, values can overlap the other calls;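 further: luminescence divided by OD600 gain over 9 h not by final OD600 alone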
Mot1-301 SUMO = SUMOylation pathway inhibition by Mot1-301 growth rescue; 1% of 320,000 active; S. cerevisiae Mot1-301 growth rescue, ATP luminescence, 38.5C; percent above DMSO median, 100 means doubled; growth rescue, % at 18.8 µM;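 active means every valid replicate shows activation above 250% relative to neutral control wells; inactive means the rest, any valid replicate at or below 250%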;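 further: OY570 slx delta 5 strain wells were the positive control but not used for scaling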
* = called active by the depositor; ? = inconclusive; . = not tested or not shown.

SMILES	Efflux pump inh	ATG4B inhibitor	V-ATPase pH	AI-2 QS modul	Mot1-301 SUMO
COc1cccc(N2C(=O)NC(=O)/C(=C/c3ccc([N+](=O)[O-])s3)C2=O)c1	0	5	111*	6	58
Cc1cc(C=O)c(C)n1C1CC1	0	2	-1	16	-10
CC1N=C(c2ccccc2Cl)c2cc(Br)ccc2NC1=O (centres undefined)	0	-7	5	11	11
COc1ccc(N2C(=O)NC(=O)/C(=C/c3ccc([N+](=O)[O-])s3)C2=O)cc1	0	-3	101*	?	31
CCOC(=O)c1cc2c(cn1)[C@@H](CCO)NC2	.	1	0	.	.
CCn1nc(-c2cccs2)nc2c(=O)n(C)c(=O)nc1-2	.	86*	4	.	.
COc1ccc(NC(=O)N2C[C@@H]3C[C@@H](C2)c2cccc(=O)n2C3)c(OC)c1	0	-13	-1	7	-2
CCN(CC)c1ccc(N=Cc2c(O)n(-c3ccccc3)c(=O)[nH]c2=O)cc1	0	-4	2	42	-25
CN(C)c1ccc(/C=C2/C(=O)NC(=O)N(Cc3ccco3)C2=O)cc1	0	1	4	14	383*
COc1cccc(N2C(=O)NC(=O)/C(=C/c3ccc4c(c3)Cc3ccccc3-4)C2=O)c1	0	2	-2	28	13
CCOc1cc2c(cc1OCC)-n1cccc1C(c1cc(OC)ccc1F)NC2 (centres undefined)	0	-6	3	15	0
O=C(CCN1CC1)OCCOC(=O)CCN1CC1	.	-3	-1	.	.
Oc1ccccc1-[n+]1c(-c2ccccc2)cc(-c2ccccc2)c(O)c1-c1ccccc1	0	-12	-2	7	366*
CC1CCCCC1NC(=O)CNC(=S)N1CC2CC(C1)c1cccc(=O)n1C2 (centres undefined)	0	-5	-2	20	11
COC(=O)C1C(O)C(C)C(O)C(C)/C=C\C=C(/C)C(=O)Nc2c(C)c(OC(C)=O)c3c(c2O)C(=O)C(C)=C2OCOC(=C23)/C(C)=C/C(C)(O)C(O)C(C)C1O (centres undefined)	0	3	-1	-150*	7
COc1ccc(N2C(=O)NC(=O)/C(=C\c3ccc([N+](=O)[O-])s3)C2=O)cc1	0	4	102*	?	-19
O=C1Nc2ccc(Br)cc2C(c2ccccc2Cl)=NC1O (centres undefined)	0	-16	0	19	574*
C[CH2][Hg][S]c1ccccc1C(=O)O	3.0*	1	12	.	355*
Cc1cccc(-n2c(O)c(C)c(=O)[nH]c2=S)c1	.	-4	-3	2	.
COc1ccccc1N1C(=O)NC(=O)/C(=C/c2ccc([N+](=O)[O-])s2)C1=O	0	-6	125*	56	88
N=c1c2c(n(Cc3ccc(Cl)cc3Cl)c3c1CCC3)CCCC2	0	0	13*	-5	20
CN(C)[C@@H]1C(=O)C(C(N)=O)=C(O)[C@@]2(O)C(=O)C3=C(O)c4c(O)ccc(Cl)c4[C@@](C)(O)[C@H]3C[C@@H]12	0	-18	-2	-111*	-7
CCN1C(=O)/C(=C/c2ccc(N(CC)CC)cc2OC)C(=O)NC1=S	0	-2	-4	5	4
O=P(Nc1ccccc1Cl)(c1ccccc1)c1nc2c(s1)CCCC2 (centres undefined)	0	0	-2	11	-19
Oc1cc(Cl)ccc1Oc1ccc(Cl)cc1Cl	0	-14	1	-18	36
CC(C)n1c(O)c(C2c3cc(Cl)ccc3Oc3[nH]c(=O)n(C(C)C)c(=O)c32)c(=O)[nH]c1=O (centres undefined)	.	-4	18*	26	.
COc1cc(O)cc2c1cc([N+](=O)[O-])c1c(C(=O)O)cc3c(c12)OCO3	0	-25	-1	.	.
CSc1ccc(C(=O)C2CCCN(Cc3cnc(SC)nc3)C2)cc1 (centres undefined)	0	-7	5	-4	305*
